High-throughput results: PubChem BioAssay, several laboratories
Only some compounds are listed: those with a hit (about 32% of all), similar ones and a draw of the others.
CYP2C19 activ: increases human CYP2C19 enzyme activity; AID 1025; 96,000 tested, under 10 active; recombinant CYP2C19, luciferin-H EGE luminescence; hits give high values; 0 = fully inhibited enzyme, 1 = untreated enzyme; activation factor at 5 µM;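 active = activation factor of at least 2 at 5 µM in the primary screen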;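 note: 0 = wells with 2.5 mM tranylcypromine and 1 = vehicle-only wells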
Target sequence (P33261 whole entry, looked up): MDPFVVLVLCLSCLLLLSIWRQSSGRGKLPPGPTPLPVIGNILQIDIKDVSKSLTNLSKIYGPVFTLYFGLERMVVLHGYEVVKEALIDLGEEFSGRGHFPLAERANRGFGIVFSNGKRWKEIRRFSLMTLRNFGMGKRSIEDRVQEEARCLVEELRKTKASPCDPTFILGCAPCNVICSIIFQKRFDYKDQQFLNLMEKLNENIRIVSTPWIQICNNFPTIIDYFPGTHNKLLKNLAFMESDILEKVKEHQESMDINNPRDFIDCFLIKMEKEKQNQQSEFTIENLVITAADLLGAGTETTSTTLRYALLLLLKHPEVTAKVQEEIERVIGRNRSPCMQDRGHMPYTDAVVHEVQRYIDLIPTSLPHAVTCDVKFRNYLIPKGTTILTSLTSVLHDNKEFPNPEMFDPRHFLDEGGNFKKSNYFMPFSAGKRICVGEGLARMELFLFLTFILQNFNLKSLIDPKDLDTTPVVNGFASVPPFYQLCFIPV
CYP2C9 act: CYP2C9 (human) activation; activation factor at 5 µM; 96,000 tested, 1.4% active; recombinant CYP2C9, luciferin-H conversion, luminescence; hits give high values; factor 1 = untreated enzyme, 0 = blocked; P11712; AID 1024;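 active = activation factor of 2 or more for CYP2C9 at a 5 µM dose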;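 note: 0 = sulfaphenazole-blocked wells and 1 = vehicle-only wells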
CYP2C9 inh: blocks human cytochrome P450 2C9. inhibition, % at 5 µM. 96,000 tested, 20% active. P11712. CYP2C9 Supersomes, luciferin-H conversion, luminescence. AID 777;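 active = blocking of liver enzyme CYP2C9 beyond about 50% at 5 µM, limit read from the data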
PostGolgi yeast: growth inhibition of a yeast mutant, post-Golgi transport screen. post-Golgi transport phenotypic cell assay. inhibition, % at 10 µM. AID 739. 98,000 tested, 0.9% active;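 note: yeast cells grown in 1536-well plates; yeast grown about 18 h at 30C before absorbance read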
PostGolgi ctrl: growth of the yeast control strain, post-Golgi counter-screen. efflux-deficient yeast background strain, growth absorbance A615, 16 h. inhibition, % at 10 µM. 98,000 tested, 5% active
CYP2C19 inhib: human CYP2C19 inhibition; P33261; CYP2C19 Supersomes, luciferin-H EGE luminescence, 30 min; AID 778; inhibition, % at 5 µM; 96,000 tested, 21% active;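 active = CYP2C19 inhibition above a set limit at 5 µM in the primary screen, cut at about 50% in these data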;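 note: plate controls were negative control wells for no effect and 2.5 mM tranylcypromine positive control for full effect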
The depositor's hits bear a star; . = no result given. Cut-off read from the data, not from the text of the source, unless noted: active = inhibition above about 30%; inactive = the rest.

SMILES	CYP2C19 activ	CYP2C9 act	CYP2C9 inh	PostGolgi yeast	PostGolgi ctrl	CYP2C19 inhib
CCn1c(Cn2nnc(-c3ccccc3)n2)nnc1SCC(=O)Nc1ccccc1	1	1.1	-6.6	-0.9	3.2	2.1
CCNc1nnc(-c2ccc(C)cc2)o1	0.4	0.8	18.6	0.6	26.1	60.8*
COc1cc(C2C(C(C)=O)=C(O)C(=O)N2CCc2c[nH]c3ccccc23)ccc1O (stereo not given)	1	0.4	63.7*	8.2	0.1	-2.5
CCOc1ccc(OCC)c(N=c2oc3c(C)ncc(CO)c3cc2C(N)=O)c1	1	0.8	21.1	-5.8	-0.1	-2.5
CCn1nnc(-c2ccccc2NS(=O)(=O)c2ccc(S(=O)(=O)N(C)C3CCCCC3)cc2)n1	0.8	0.2	84.3*	1.1	7.0	17.1
COc1nonc1NC(=O)CSc1nc2ccccc2[nH]1	0.7	0.8	23.1	1.7	5.5	27.5
Cc1cc(=O)[nH]c(Sc2c(-c3ccccc3)c3ccccc3[nH]c2=O)n1	0.8	0.9	5.6	-6.0	-2.1	23.2
Cc1sc2c(=O)n3c(nc2c1C(=O)NCCCN1CCOCC1)CCCCC3	0.1	0.1	90.4*	14.1	1.5	85.5*
COc1ccc(NC(=O)COc2ccccc2)c(OC)c1	0.1	0.2	83.5*	-0.3	3.9	91.6*
O=C(CSc1n[nH]c(-c2cccs2)n1)NCc1ccc2c(c1)OCO2	0.1	0	96.8*	-1.8	1.4	85.3*
Cc1ccc2cccc(NC(=S)NC(=O)c3ccccc3)c2n1	0.8	2.7*	-168.0	1.4	8.1	16.0
O=C(CNS(=O)(=O)c1ccc(Br)s1)NCC1COc2ccccc2O1 (stereo not given)	0.8	0.4	64.0*	68.3*	95.4*	22.5
Cc1ccc2c(c1)c1nc3ccccc3nc1n2CCN1CCOCC1	0.8	0.6	39.5	0.7	12.4	23.7
CS(=O)(=O)CCC(C(=O)n1nnc2ccccc21)N1C(=O)c2ccccc2C1=O (stereo not given)	1.1	1.1	-9.3	-10.7	9.4	-14.2
O=C(NCc1ccccc1)c1ccc(-c2ccccc2F)o1	0.4	0.5	47.7	-1.1	23.1	62.0*
Cc1ccc(-n2nnnc2Sc2nc([N+](=O)[O-])nn2C)cc1C	.	.	.	1.9	8.1	.
COc1ccc(C2NC(C(=O)O)CS2)cc1COCC(F)(F)F (stereo not given)	.	.	.	0.9	3.0	.
O=C(CSc1nc(-c2ccccc2)c(-c2ccccc2)o1)N1CCOCC1	0.6	1.6	-55.5	0.2	22.4	39.5
O=C1NCCCC1C(=O)NCCN1C(=O)CCC1=O (stereo not given)	1	1	0.4	-1.4	7.4	-2.0
O=C(Nc1ccc(-c2nc3ncccc3o2)cc1)c1ccco1	1	0.8	16.0	-1.2	27.4	-0.5
COc1ccc(C2C(C#N)=C(C)NC3=C2C(=O)CC(C)(C)C3)c(OC)c1 (stereo not given)	0.9	0.6	38.9	2.0	6.0	12.6
COc1cc(C2CC(=O)NC3=C2C(=O)CC(C)(C)C3)cc(OC)c1O (stereo not given)	1.2	1.2	-23.2	3.4	20.3	-21.3
O=C(NCCC(=O)N1CCN(c2ncccn2)CC1)c1ccccc1Cl	0.7	0.5	54.0*	-4.5	-6.2	27.9
COc1ccccc1NC(=O)c1ccc(NS(=O)(=O)c2c(C)noc2C)cc1	1	1.4	-44.4	2.3	5.8	4.0
O=C1NN(c2ccccc2)C(=O)/C1=C\c1cccc(OC(=O)c2cccs2)c1	0.5	0	95.8*	-2.5	21.7	51.9*
SMILES	CYP2C19 activ	CYP2C9 act	CYP2C9 inh	PostGolgi yeast	PostGolgi ctrl	CYP2C19 inhib
CCc1nnc(NC(=O)C2CCN(c3cnccn3)CC2)s1	0.9	0.8	24.8	7.6	-0.8	5.4
OCCN1CCN(CC#CCn2c3ccccc3c3ccccc32)CC1	0.7	1.9	-94.0	1.0	0.4	27.8
CCCCOC(=O)C1=C(C)Nc2nnnn2C1c1ccccc1Cl (stereo not given)	1.1	1.1	-7.0	3.1	28.9	-12.5
CC1=C(C(=O)OC(C)C)C(C)C(C(=O)OC(C)C)=C(C)N1	0	0.1	92.3*	-16.0	8.3	100.4*
Cn1nnnc1SCC(=O)N1CCN(c2ccc(Cl)cc2)CC1	1.1	0.7	25.8	-4.7	-3.8	-11.4
O=C(c1cn(CC(=O)N2CCCCC2)c2ccccc12)C1CC1	0.5	1.2	-15.8	-5.3	-1.1	51.9*
CCN(CC(=O)NC(=O)NCc1ccco1)Cc1nc2ccccc2c(=O)[nH]1	0.3	0.6	45.0	-1.8	-8.0	67.8*
CC(=O)Nc1ccc(C(=O)CSc2nnc3scc(-c4ccccc4)n23)cc1	0.7	0.4	58.2*	-12.6	-13.3	33.8
CCC(C)(C(=O)NC1CCCCC1)N(C)C(=O)c1ccccn1 (stereo not given)	1	1	-4.1	-4.1	7.4	-3.9
Cc1ccc(OCCn2cc(Br)c(=O)[nH]c2=O)cc1	0.9	1	1.8	-8.2	10.9	10.8
CSCCOC(=O)c1[nH]c2c(c1C)C(=O)CC(c1ccco1)C2 (stereo not given)	0.9	0.5	52.4*	3.4	-3.7	5.1
COc1ccc(-n2nnnc2SCC(=O)Nc2nnc(C)s2)cc1OC	0.6	0.6	44.8	8.9	22.4	38.8
COc1ccccc1N1CCN(CC(=O)c2c(C)n(C)c3ccccc23)CC1	0.5	1.6	-63.8	5.1	7.4	54.5*
CCOC(=O)Cn1cnc([N+](=O)[O-])n1	1.1	1.2	-24.9	-1.6	16.1	-14.1
CC1(c2ccccc2)NC(=O)N(CC(=O)NC(=O)NC2CCCC2)C1=O (stereo not given)	0.5	0.8	21.4	-0.1	0.5	52.6*
CC(=O)Nc1ccc(S(=O)(=O)NCc2ccc(C)cc2)cc1	0.4	1	-4.8	16.4	-8.1	60.1*
C/C(=C\C(=O)Nc1cc(C)on1)c1ccccc1	0.8	1	-1.7	3.4	-0.9	20.0
CC(C)OC(=O)Nc1ccc(Oc2c(F)c(F)c(F)c(F)c2F)cc1	0.9	0.9	7.4	3.3	9.1	5.1
COC(=O)COc1ccc(S(=O)(=O)Nc2ccc(NC(C)=O)cc2)cc1C	0.2	0.7	31.9	-1.9	5.5	76.5*
COC(=O)c1cc(C#N)c(Oc2ccccc2OC)nc1C	0.3	0.5	51.8*	10.3	0.7	71.7*
O=C(Nc1nc2c(c(=O)[nH]1)CCCC2)C1CC1	1.2	1	0.3	1.4	5.9	-16.8
COn1c(SCC(=O)N(C)C)nc2ccccc2c1=O	0.9	1.1	-11.5	14.5	-5.4	13.2
CC(C(=O)O)C1SC(=O)NC1=O (stereo not given)	1.2	1	0.8	1.3	12.7	-15.1
